Shown are actives, neighbours in structure and some others; about 21% of the full set was active somewhere.
ELG1 DNA repair: blocks ELG1-dependent DNA repair in HEK293T cells. HEK293T ELG1-luciferase reporter, luminescence, 16 h; DNA damage induced by 5-fluorouridine. Potency, µM (highest dose often 46.1 µM), actives largely listed as inhibitors. 2.3% of 330,000 active; note: nearly all actives have a fitted effect of over 55% in size
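Cells (2,000 per well) received 5-fluorouridine plus test compound or DMSO and were incubated 16 hr at 37 °C, 5% CO2. Luciferase activity was read by luminescence 30 min after ONE-Glo addition; signal suppression marked inhibition of damage-induced ELG1 function.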
TDP1 cell noCPT: qHTS for Inhibitors of human tyrosyl-DNA phosphodiesterase 1 (TDP1): qHTS in cells in absence of CPT; DT40 Tdp1-/- hTDP1 cells, no CPT, ATP luminescence, 48 h; Potency, µM (highest dose often 46.2 µM), actives largely listed as inhibitors; 15% of 420,000 active; note: nearly all actives have a fitted effect of over 55% in size
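Seeded 400 DT40-hTDP1 cells/well (vehicle DMSO, no 20 nM CPT); pinned compounds; ≥48 hr at 37 °C; CellTiter-Glo luminescence as viability measure.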
RORg inh: blocks mouse ROR gamma transcriptional activity. P51450. Drosophila S2 Gal4-RORgamma UAS-luciferase reporter, 20 h. Potency, µM (series often up to 53.6 µM), usual class: inhibitors. 5.4% of 310,000 active; note: nearly all actives have a fitted effect of over 60% in size
Target sequence (P51450 whole entry, looked up, the tested form may be a part): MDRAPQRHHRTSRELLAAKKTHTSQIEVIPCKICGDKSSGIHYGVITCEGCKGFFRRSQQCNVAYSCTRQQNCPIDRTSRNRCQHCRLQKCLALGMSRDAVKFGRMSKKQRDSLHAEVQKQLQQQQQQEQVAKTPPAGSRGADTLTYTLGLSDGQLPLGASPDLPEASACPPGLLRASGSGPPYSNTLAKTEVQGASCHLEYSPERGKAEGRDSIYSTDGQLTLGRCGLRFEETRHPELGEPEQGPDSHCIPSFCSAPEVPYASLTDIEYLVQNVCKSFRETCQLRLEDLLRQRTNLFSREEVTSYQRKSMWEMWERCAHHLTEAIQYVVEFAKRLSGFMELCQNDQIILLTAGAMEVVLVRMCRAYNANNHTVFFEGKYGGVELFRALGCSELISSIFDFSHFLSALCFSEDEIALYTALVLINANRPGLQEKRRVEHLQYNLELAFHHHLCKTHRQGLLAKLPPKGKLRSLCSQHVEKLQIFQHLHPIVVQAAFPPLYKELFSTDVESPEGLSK
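Luminescence from a UAS-regulated Photinus luciferase reporter in stably transfected Drosophila Schneider cells is measured; decreased signal marks ROR gamma inhibition. Fusion expression is induced by 700 uM copper sulfate for 20 hr.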
Gal4-VP16 FLuc: inhibits Gal4-VP16 luciferase reporter, ROR gamma counter-screen | Drosophila S2 Gal4-VP16 UAS-luciferase, luminescence, 20 h | AID 2546 | 3.5% of 310,000 active | Potency, µM (highest dose often 53.6 µM), most hits filed as inhibitors;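 note: Gal4-VP16 expression switched on by copper sulfate through the metallothionein promoter; nearly all actives have a fitted effect of over 50% in size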
TDP1 cell CPT: DT40-hTDP1 cell growth loss with CPT; Potency, µM (series often up to 46.2 µM), hits mostly inhibitors; chicken DT40 Tdp1-/-;hTDP1 cells + 20 nM CPT, ATP luminescence, 48 h; 12% of 420,000 active; note: nearly all actives have a fitted effect of over 55% in size
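Chicken DT40 Tdp1-/- cells complemented with human TDP1, 400 cells/well, exposed to compounds plus 20 nM camptothecin for at least 48 h at 37 C; viability read as ATP content by CellTiter-Glo luminescence.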
IL-1B inflam inh: inflammasome signaling inhibition, IL-1 beta readout; AID 743279; THP-1 LPS/ATP IL-1B secretion, AlphaLISA, 16 h; active compounds read low; 4.7% of 360,000 active; activity change, % at 57.5 µM; in the data active = activity change below about -50%; inconclusive = mostly about -30% to -49%
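Secreted IL-1B measured by AlphaLISA bead assay after 16 h compound exposure of THP-1 cells; compounds (final up to 57.5 uM) added 1 h before LPS (250 ng/mL) and ATP (1.25 mM) stimulation; lower signal means less secretion.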
Numbers stand for hits; - = inactive; ? = inconclusive; . = no result shown. Unless noted, calls come from the whole dose curve; as a rule, active = well fitted curve in the direction sought with a large enough effect; inconclusive = small, poorly fitted or top-dose-only effect, or another doubt; inactive = no such curve, though single readings can be large; an effect the other way counts as inactive or inconclusive.

SMILES	ELG1 DNA repair	TDP1 cell noCPT	RORg inh	Gal4-VP16 FLuc	TDP1 cell CPT	IL-1B inflam inh
Cc1cc(C)nc(NS(=O)(=O)c2ccc(NC(=S)NC(=O)c3ccco3)cc2)n1	-	-	-	-	-	-
CCCn1nnnc1NC(=O)c1cccs1	-	?	0.891µM	2.82µM	?	-
CCc1ccc(CN(C)CC(O)COc2cccc3ccccc23)cc1 (stereo not drawn)	-	?	-	-	?	-99.1
Cc1ccc(/C(N)=N/OC(=O)c2cccc(Cn3cc(C(F)(F)F)ccc3=O)c2)cc1	-	18µM	-	?	?	-68
Cc1ccc(-n2cc(C(=O)Oc3ccc(F)cc3)c3ccccc3c2=O)cc1	.	?	.	.	16.4µM	.
CCOc1ccc(CN(C)C(=O)c2cccc(S(=O)(=O)Nc3ccccc3OC)c2)cc1OC	.	14.6µM	.	.	?	-
COc1ccc(CN2CCn3ncc(C(=O)Nc4cc(C)cc(C)c4)c3C2=O)cc1	-	?	?	?	5.8µM	-
COCCn1c(SCc2ccc(C(=O)OC)o2)nnc1-c1c[nH]c2ccccc12	-	?	-	-	-	-
O=C(CCCN1C(=O)/C(=C/c2cccs2)SC1=S)Nc1ccccc1O	-	?	-	?	?	-
CCCn1c(NCc2ccc(N(C)C)cc2)nc2ccccc21	?	?	-	-	?	?
Cc1ccc(N2CC(C(=O)N/N=C/c3sccc3C)CC2=O)cc1 (stereo not drawn)	-	-	?	?	-	-
CCCS(=O)(=O)NC(=O)C1(C)CCN(C(=O)c2c(-c3ccccc3)noc2C)C1 (stereo not drawn)	.	-	.	.	-	-
CCn1c2ccccc2c2cc(/C=N/n3cn[nH]c3=S)ccc21	-	?	1.12µM	7.08µM	?	-
NC(=O)c1cccc(-c2ccnc3c2CC(C(=O)Nc2cccc(C(F)(F)F)c2)O3)c1 (stereo not drawn)	.	18µM	.	.	18µM	-
O=C(CCCN1C(=O)/C(=C/c2cccs2)SC1=S)NNC(=O)c1ccncc1	-	?	-	-	?	-
CC(=O)Nc1ccc(NC(=O)c2cc(S(=O)(=O)N3CCCCC3)ccc2C)cc1	?	-	.	.	-	-
COc1cc(/C=C/c2cccc[n+]2C)ccc1OCC(=O)Nc1ccccc1	?	-	-	-	-	-
CCC(C)c1ccccc1N1CC(C(=O)N2CCN(c3ccccc3)CC2)CC1=O (stereo not drawn)	.	23.1µM	.	.	14.6µM	-
COc1ccc(C(=O)c2sc3nc(-c4ccccc4)ccc3c2N)cc1OC	-	13µM	-	?	16µM	-
CCCCCCCCC(=O)NNC(=O)c1c(O)c2ccccc2n(CCC)c1=O	-	?	-	-	23µM	-
COc1ccc(Br)cc1/C=C(\C(=O)O)c1ccc(S(=O)(=O)N2CCCCC2)s1	-	-	.	.	-	-
COc1ccc(-n2nnnc2C(C2CC2)N2CCN(C/C=C/c3ccccc3)CC2)cc1 (stereo not drawn)	.	?	.	.	?	-
CC(=O)c1ccc(C(=O)N(Cc2cccnc2)c2nc3c(Cl)cccc3s2)cc1	.	?	.	.	26µM	.
CC(C)Cn1cc(NC(=O)N2CCN(c3cccc(Cl)c3)CC2)c2ccccc2c1=O	.	?	.	.	7.31µM	.
CCN(CC)c1ccc(NC2=C(Cl)C(=O)c3ccccc3C2=O)cc1	?	13µM	?	11.2µM	10.3µM	-107.8
Nc1ccc(/C=C/c2ccc(N)cc2S(=O)(=O)O)c(S(=O)(=O)O)c1	.	-	-	-	-	.
Cc1cc(N2CCOCC2)nc2ccccc12	?	-	-	-	-	-
CCc1cccc(NC(=O)C(Cc2ccccc2)NS(=O)(=O)c2cccs2)c1 (stereo not drawn)	.	18µM	.	.	?	.
